Screening results: PubChem BioAssay, National Center for Advancing Translational Sciences (NCATS)
Compounds with a hit are over-represented: about 11% of the library has one in this group of screens.
HP1b binding inh – inhibitors of HP1-beta chromodomain binding to methylated histone tails; P83916; AlphaScreen HP1-beta / biotin-H3K9me3 peptide binding; Potency, µM (doses to about 114 µM), without a hit: at the top dose activity change, negative = inhibition, usual class: inhibitors; 390,000 tested, 0.56% active; AID 540317; note: nearly all actives have a fitted effect of over 70% in size
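Compound inhibition of the preformed complex between 50 nM HP1-beta and 50 nM biotinylated H3K9me3 peptide was read by AlphaScreen. Buffer was PBS pH 7.4 with 0.01% Tween-20. Incubations ran 30 min at room temperature, with 10 ug/mL donor/acceptor beads.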
PLK1 PBD inh – PLK1 (human) polo-box domain binding inhibition. P53350. Plk1 PBD binding of FITC phosphopeptide, fluorescence polarization. Potency, µM, for inactives: max response, negative = inhibition, usual class: inhibitors. 360,000 tested, 2.8% active. AID 720504; note: series mostly up to about 57 µM; % is set by controls: 0 for no effect and ±100 for the full control effect; nearly all actives have a fitted effect of over 65% in size
JMJD2A Tudor – blocks the human JMJD2A Tudor domain; O75164; Potency, µM (top dose mostly 114 µM), inactives show at the highest dose activity change, negative = inhibition, hits mostly inhibitors; AlphaScreen JMJD2A-Tudor / H3K4me3 peptide binding; 390,000 tested, 4.4% active; AID 504339; note: % is set by controls: 0 for no effect and ±100 for the full control effect; nearly all actives have a fitted effect of over 50% in size
BAZ2B inh – blocks human BAZ2B | Q9UIF8 | AlphaScreen BAZ2B-H3K14Ac peptide displacement | Potency, µM (series often up to 114 µM), without a hit: at the highest dose activity change, negative = inhibition, actives largely listed as inhibitors | 360,000 tested, 4.4% active; note: % is set by controls: 0 for no effect and ±100 for the full control effect; nearly all actives have a fitted effect of over 60% in size
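BAZ2B (50 nM) with biotin-H3(5-23)K14Ac peptide (50 nM) in PBS pH 7.4, 0.01% Tween-20, preformed 30 min, then compound 30 min at room temperature; top concentration 110uM. AlphaScreen streptavidin donor/nickel chelate acceptor beads (10 ug/mL final), 20 min dark, signal read.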
G9a block – blocks human histone lysine methyltransferase G9a; Q96KQ7; G9a H3K9 monomethylation, AlphaScreen, 2 h; Potency, µM (series often up to 102 µM), for inactives: top-dose activity, negative = inhibition, most hits filed as inhibitors; 350,000 tested, 8.8% active; note: % is set by controls: 0 for no effect and ±100 for the full control effect; nearly all actives have a fitted effect of over 75% in size
Target sequence (Q96KQ7 913-1193 limits assumed): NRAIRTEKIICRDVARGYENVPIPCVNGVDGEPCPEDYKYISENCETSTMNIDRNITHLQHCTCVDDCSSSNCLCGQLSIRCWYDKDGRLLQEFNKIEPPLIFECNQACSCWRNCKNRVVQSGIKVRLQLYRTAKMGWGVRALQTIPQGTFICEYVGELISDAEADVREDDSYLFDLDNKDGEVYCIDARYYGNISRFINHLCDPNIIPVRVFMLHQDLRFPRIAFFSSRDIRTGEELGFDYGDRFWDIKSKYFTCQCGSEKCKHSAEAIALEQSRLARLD
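G9a (20 nM) preincubated 15 min RT with compounds, then 500 nM biotinylated H3K9 peptide and 20 uM SAM added; 2 h RT reaction. Monomethyl-H3K9 product detected by AlphaScreen with anti-H3K9me1 antibody, streptavidin donor and anti-rabbit IgG acceptor beads.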
VDR inhibitor – blocks the human vitamin D receptor | VDR-SRC2-3 peptide fluorescence polarization, 2 h | 400,000 tested, 0.93% active | Potency, µM, for inactives: max response, negative = inhibition, hits mostly inhibitors; note: % is set by controls: 0 for no effect and ±100 for the full control effect
Target sequence (P11473 whole entry, looked up): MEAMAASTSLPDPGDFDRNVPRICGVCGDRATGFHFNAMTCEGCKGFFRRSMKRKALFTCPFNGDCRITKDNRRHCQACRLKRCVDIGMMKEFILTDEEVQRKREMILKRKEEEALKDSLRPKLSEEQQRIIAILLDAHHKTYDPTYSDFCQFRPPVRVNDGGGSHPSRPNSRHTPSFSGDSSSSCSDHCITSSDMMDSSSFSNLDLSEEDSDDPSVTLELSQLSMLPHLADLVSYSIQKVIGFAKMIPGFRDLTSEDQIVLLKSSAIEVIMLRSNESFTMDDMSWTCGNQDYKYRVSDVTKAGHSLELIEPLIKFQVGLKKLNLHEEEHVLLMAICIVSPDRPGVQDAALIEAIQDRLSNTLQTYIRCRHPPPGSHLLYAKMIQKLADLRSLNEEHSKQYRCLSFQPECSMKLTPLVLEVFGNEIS
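Inhibition of the VDR/SRC2-3 peptide interaction is quantified by fluorescence polarization. Compounds (23 nl, pintool) incubate with the reagents for 2 hours at ambient room temperature.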
Starred values were filed as active, the others as inactive; ? = inconclusive; . = no result given; ! = not confirmed by another sample; [ ] = another dose, or the depositor's remark. Calls come from the whole dose curve; as a rule, active = well fitted curve in the direction sought with a large enough effect; inconclusive = small, poorly fitted or top-dose-only effect, or another doubt; inactive = no such curve, though single readings can be large; an effect the other way counts as inactive or inconclusive. Potency is the fitted concentration of half-maximal effect.

SMILES	HP1b binding inh	PLK1 PBD inh	JMJD2A Tudor	BAZ2B inh	G9a block	VDR inhibitor
O=C(OCc1ccco1)c1ccc(S(=O)(=O)N2CCCCC2)cc1	-3%	-27%	79µM*	50µM*	?	-15%
CCn1c2ccccc2c2cc(NC(=O)c3coc(=O)c(Br)c3)ccc21	.	.	.	-11%	7.1µM*	.
Cc1ccc(C)c(-n2c(-c3ccncc3)n[nH]c2=S)c1	27%	-12%	11µM*	-20%	16µM*	9%
Cc1ccc(NC(=O)CN2C(=O)COc3ccc(S(=O)(=O)NC4CCCC4)cc32)cc1Cl	-15%	.	-27%	-13%	-5%[59 µM]	7%
CCOc1ccc(OCCCCN2CCCC2)cc1	-16%	-8%	45µM*	?	?	2%
C/C(=N\Nc1nc2ccccc2s1)c1ccc(Br)s1	-11%	-4%	?	?	35µM*	-27%
CC(c1ccccc1F)n1cc(C(=O)NCCc2ccco2)nn1 (stereo not given)	19%	-2%	-15%	-12%	50µM*	8%
Cc1nn(-c2cccc(C(=O)O)c2)c(C)c1[N+](=O)[O-]	23%	-11%	-8%[11.4 µM]	-18%	-5%	12%
CCOC(=O)c1cc(C(C)=O)c(=O)[nH]c1C	26%	8%	2%	-8%	22%	-3%
Cc1ccc(N=Nc2c(C)[nH]n(C(N)=S)c2=O)cc1C	2%	-17%	-9%	7%	2%[59 µM]	-26%
Cc1ccc(C(C)CCN2CCC(n3nccc3NC(=O)c3ccccc3)CC2)o1 (stereo not given)	-19%	1%	-21%	-25%	28µM*	-16%
C=CCOC(=O)C1=C(C)NC(C)=C(C(=O)OCC=C)C1c1ccco1	27%	-6%	-10%	?	?	8%
Cc1cc(NC(=O)CSc2ccc(F)cc2)no1	42%	-2%	-4%	-10%	16%[59 µM]	-19%
Cc1ccc(C(=O)N2C3=C(CCCC3)C(=O)NC23CCCCC3)cc1	25%	-20%	-18%[57.1 µM]	?	5%	-24%
COc1ccc(Cc2cc(NCc3ccccc3)c3ncn(C(C)C)c3c2)cc1	-36%	7%	40µM*	.	.	8%
Cc1cc(C)c2c(=O)n(CC(=O)N3CCC(Cc4ccccc4)CC3)sc2n1	.	.	.	1%	1.6µM*	.
COc1ccc(CCNC(=O)C(C(=O)c2ccccc2)n2cc(Cl)ccc2=O)cc1OC (stereo not given)	41%	-7%	-3%	9%	50µM*	-5%
CSCC[C@H](NC(=O)OC(C)(C)C)c1nnc(SCC(N)=O)o1	22%	-5%	-6%	6%	-12%	-6%
COc1cc(NC(=O)CCc2nnc3ccc(N4CCN(C)CC4)nn23)cc(OC)c1	22%	-9%	-12%	?	2%	-1%
CCCCNC(=O)CCC(=O)N1CCN(C(c2ccccc2)c2ccccc2)CC1	69%	0%	-1%	79µM*	2%	11%
CC1(C)CC(NC(=O)c2ccc(-c3ccc([N+](=O)[O-])cc3)o2)CC(C)(C)N1	16%	-28%	-32%	-33%	45µM*	-1%
Cn1c(Cn2c(=O)sc3ccccc32)nnc1SCC(=O)NC1CCCCC1	20%	?	-14%	1%	2%[59 µM]	2%
CN(Cc1nccs1)C(=O)c1ccc2nc(Cc3ccccc3F)oc2c1	30%	-3%	-17%	3%	.	-10%
CCOc1ccccc1-c1nc2c(C(C)(C)C)nn(C)c2c(=O)[nH]1	.	.	.	-16%	5%	.
Cc1nnc(SCC(=O)NCc2cccs2)n1-c1ccccc1	29%	-1%	-8%	-4%	2%[12.7 µM]	-9%
SMILES	HP1b binding inh	PLK1 PBD inh	JMJD2A Tudor	BAZ2B inh	G9a block	VDR inhibitor
COC(=O)C1=C[C@@H](C(=O)OC)C2C3=C(C(=O)[C@]2(C)NC(=O)c2ccccc2)[C@H](C)n2c(=O)n(-c4ccccc4)c(=O)n2[C@@H]3C1 (stereo not given in full)	15%	.	-7%	.	.	-12%
COc1ccc(-c2nc3ccccc3o2)cc1NC(=O)c1ccc(OCC(C)C)cc1	11%	.	-8%	-11%	-3%[59 µM]	-2%
COc1ccc(CCNC(=O)Cn2nnc(-c3ccc(C(F)(F)F)cc3)n2)cc1OC	31%	.	-4%	-12%	2%[59 µM]	-8%
O=C(CSc1ccc(-c2ccncc2)nn1)c1ccccc1	16%	-14%	-18%	-2%	25µM*	-11%
CN(C(=O)CC1C(=O)NCCN1Cc1c(F)cccc1Cl)C1CCOCC1 (stereo not given)	85%	-27%	-4%	0%	45µM*	-15%
Cc1ccc(C(C)C)c(OCC#CCN2CCOCC2)c1	?	-8%	22µM*	50µM*	7.9µM*	-15%
COc1cccc(NC(=O)Cn2nc(C)c3c(C)n(-c4ccccc4)nc3c2=O)c1	11%	.	-5%	-10%	-11%[59 µM]	3%
Cc1ccc(NCc2nnc(SCC(=O)NCc3ccco3)n2CC2CCCO2)cc1Cl (stereo not given)	-22%	?	79µM*	-39%	?	3%
COc1ccccc1NS(=O)(=O)c1ccc(O)c(NC(=S)NCC2CCCO2)c1 (stereo not given)	?	13µM*	-14%	-9%	.	-30%
S=C(c1c[nH]c2ccccc12)N1CCOCC1	?	15µM*	-26%	-20%	11µM*	-1%
O=C(N/C(=C\c1ccco1)C(=O)N1CCC(O)CC1)c1ccccc1	10%	-3%	-10%	1%	?	-8%
CCCCOC(=O)/C(C#N)=C/c1ccc(-c2ccc(Br)cc2)o1	25%	.	-8%	2%	-27%[59 µM]	2%
C=CCn1c(-c2csc(-c3ccc(Cl)cc3)n2)n[nH]c1=S	37%	-12%	-9%	14%	?	-5%
CC/C(=N\Nc1ccnc2cc(Cl)ccc12)c1ccc(O)cc1	-34%	-12%	?	?	28µM*	-4%
CCN1CCN(c2ccc(S(=O)(=O)N3CCCCC3)cc2NC(=O)c2ccc(C)c(C)c2)CC1	2%	-7%	?	.	.	-11%
COC(=O)C1C(=O)C(C(=O)/C=C/c2ccco2)C(=O)CC1(C)C (stereo not given)	.	.	.	.	.	45µM*
CN(C(=O)CC1C(=O)NCCN1Cc1ccoc1)C1CCOCC1 (stereo not given)	13%	-13%	-11%	-16%	?	4%
CCCCCCCCCCCCC/C=C/[C@@H](O)[C@H](CO)NC(=O)CCCCCCCCCCCCCCC	.	.	.	.	-1%[59 µM]	-6%
